# The entries come from a sample that favours the strongest signals as a whole.
# Legend:
# Assay in all cases: glycan array binding signal (z-score within array); higher = stronger binding
# Conditions in all cases: glycan notation: IUPAC condensed, linker removed
# [1] = target: GlcNAc(b1-3)Gal(b1-4)GlcNAc(b1-3)Gal(b1-4)GlcNAc
# How it was run: (§1)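 Glycan array data were curated from 3228 arrays in the Consortium for Functional Glycomics database and kept only where the protein sequence was available. Glycan names were converted to IUPAC-condensed notation, and columns mapping to the same glycan were averaged. The binding signal is a within-array Z-score, averaged across arrays of the same protein sequence at different concentrations or buffers and across linkers. Negative Z-scores can be read as non-binding.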
# [2] = target: GlcNAc(b1-3)Gal(b1-4)GlcNAc(b1-3)Gal(b1-4)GlcNAc(b1-2)Man(a1-3)[GlcNAc(b1-3)Gal(b1-4)GlcNAc(b1-3)Gal(b1-4)GlcNAc(b1-2)Man(a1-6)]Man(b1-4)GlcNAc(b1-4)[Fuc(a1-6)]GlcNAc
# How it was run: as §1
# [3] = target: GlcNAc(b1-3)Gal(b1-4)GlcNAc(b1-3)Gal(b1-4)GlcNAc(b1-3)Gal(b1-4)GlcNAc(b1-3)Gal(b1-4)GlcNAc(b1-2)Man(a1-3)[GlcNAc(b1-3)Gal(b1-4)GlcNAc(b1-3)Gal(b1-4)GlcNAc(b1-3)Gal(b1-4)GlcNAc(b1-3)Gal(b1-4)GlcNAc(b1-2)Man(a1-6)]Man(b1-4)GlcNAc(b1-4)[Fuc(a1-6)]GlcNAc
# How it was run: as §1
# [4] = target: GlcNAc(b1-3)Gal(b1-4)GlcNAc(b1-3)Gal(b1-4)GlcNAc(b1-3)Gal(b1-4)GlcNAc(b1-3)Gal(b1-4)GlcNAc(b1-2)[GlcNAc(b1-3)Gal(b1-4)GlcNAc(b1-3)Gal(b1-4)GlcNAc(b1-3)Gal(b1-4)GlcNAc(b1-3)Gal(b1-4)GlcNAc(b1-6)]Man(a1-6)[GlcNAc(b1-3)Gal(b1-4)GlcNAc(b1-3)Gal(b1-4)GlcNAc(b1-3)Gal(b1-4)GlcNAc(b1-3)Gal(b1-4)GlcNAc(b1-2)Man(a1-3)]Man(b1-4)GlcNAc(b1-4)[Fuc(a1-6)]GlcNAc
# How it was run: as §1
# [5] = target: GlcNAc(b1-3)Gal(b1-4)GlcNAc(b1-3)Gal(b1-4)GlcNAc(b1-3)GalNAc
# How it was run: as §1
# [6] = target: GlcNAc(b1-3)Gal(b1-4)GlcNAc(b1-6)[Gal(b1-3)]GalNAc
# How it was run: as §1
# [7] = target: GlcNAc(b1-3)Man
# How it was run: as §1
# [8] = target: GlcNAc(b1-4)GlcNAc(b1-4)GlcNAc(b1-4)GlcNAc(b1-4)GlcNAc
# How it was run: as §1
# [9] = target: Man(a1-2)Man(a1-6)[Man(a1-3)]Man(a1-6)[Man(a1-2)Man(a1-2)Man(a1-3)]Man(b1-4)GlcNAc(b1-4)GlcNAc
# How it was run: as §1
# [10] = target: MurNAc(b1-4)GlcNAc
# How it was run: as §1
# [11] = target: Neu5Ac(a2-3)Gal(b1-3)GalNAc(b1-4)[Neu5Ac(a2-8)Neu5Ac(a2-3)]Gal(b1-4)Glc
# How it was run: as §1
# [12] = target: Neu5Ac(a2-3)Gal(b1-3)GlcNAc(b1-2)Man(a1-3)[Neu5Ac(a2-3)Gal(b1-3)GlcNAc(b1-2)Man(a1-6)]Man(b1-4)GlcNAc(b1-4)GlcNAc
# How it was run: as §1
# [13] = target: Neu5Ac(a2-3)Gal(b1-3)GlcNAc(b1-6)GalNAc
# How it was run: as §1
# [14] = target: Neu5Ac(a2-3)Gal(b1-4)GlcNAc(b1-3)Gal(b1-3)GlcNAc
# How it was run: as §1
# [15] = target: Neu5Ac(a2-3)Gal(b1-4)[Fuc(a1-3)]GlcNAc(b1-3)GalNAc
# How it was run: as §1
# [16] = target: Neu5Ac(a2-3)[GalNAc(b1-4)]Gal(b1-4)Glc
# How it was run: as §1
# [17] = target: Neu5Ac(a2-6)Gal(b1-4)GlcNAc(b1-2)Man(a1-3)[Gal(b1-4)GlcNAc(b1-2)Man(a1-6)]Man(b1-4)GlcNAc(b1-4)GlcNAc
# How it was run: as §1
# [18] = target: Neu5Ac(a2-6)Gal(b1-4)GlcNAc(b1-2)Man(a1-3)[Neu5Ac(a2-6)Gal(b1-4)GlcNAc(b1-2)Man(a1-6)]Man(b1-4)GlcNAc(b1-4)[Fuc(a1-6)]GlcNAc
# How it was run: as §1
# [19] = target: Neu5Ac(a2-6)Gal(b1-4)GlcNAc(b1-2)Man(a1-6)Man(b1-4)GlcNAc(b1-4)GlcNAc
# How it was run: as §1
# [20] = target: Neu5Ac(a2-6)Gal(b1-4)GlcNAc(b1-3)Gal(b1-3)GlcNAc
# How it was run: as §1
# [21] = target: Neu5Ac(a2-6)Gal(b1-4)GlcNAc(b1-3)Gal(b1-4)GlcNAc(b1-3)Gal(b1-4)GlcNAc(b1-2)Man(a1-3)[Neu5Ac(a2-6)Gal(b1-4)GlcNAc(b1-3)Gal(b1-4)GlcNAc(b1-3)Gal(b1-4)GlcNAc(b1-2)Man(a1-6)]GalNAc
# How it was run: as §1
# [22] = target: Neu5Ac(a2-6)Gal(b1-4)GlcNAc(b1-3)Gal(b1-4)GlcNAc(b1-3)GalNAc
# How it was run: as §1
# [23] = target: Neu5Ac(a2-6)Gal(b1-4)GlcNAc(b1-3)Gal(b1-4)GlcNAc(b1-3)[Neu5Ac(a2-6)Gal(b1-4)GlcNAc(b1-3)Gal(b1-4)GlcNAc(b1-6)]GalNAc
# How it was run: as §1
# [24] = target: Neu5Ac(a2-8)Neu5Ac(a2-3)Gal(b1-3)GalNAc(b1-4)[Neu5Ac(a2-8)Neu5Ac(a2-3)]Gal(b1-4)Glc
# How it was run: as §1
# [25] = target: Neu5Ac(a2-8)Neu5Ac(a2-3)[Gal(b1-3)GalNAc(b1-4)]Gal(b1-4)Glc
# How it was run: as §1
# [26] = target: Neu5Ac9Ac(a2-6)Gal(b1-4)GlcNAc
# How it was run: as §1
# [27] = target: Neu5Gc(a2-6)Gal(b1-4)GlcNAc
# How it was run: as §1
# [28] = target: Neu5Gc(a2-8)Neu5Ac(a2-3)Gal(b1-4)GlcNAc
# How it was run: as §1
binder,measurement,setting,value
LlpA (Arthrobacter sp) (protein) MGSSHHHHHHSSGLVPRGSHMTLHPETALRPGAAATSPNSRYRLLYQTDGNLVLYGPDGPLWDSGTNGHGAGACIMQADGNLVLYGPNDEYVWDTETDNNPGSRLVIQDDGNAVIYRPDGSPLWATETCQPPGSADSHVLQSGSTLTPTHGIRSANGLYGLLYQTDGNLVFYGPDGPLWDSGTNGRGAGACIMQPDGNLVLYGPHDEYVWDTETDNNPGSRLVIQDDGNAVIYRPDGNPTWVTGTH,glycan array binding signal (z-score),[1],-0.689
same,glycan array binding signal (z-score),[2],2.11
same,glycan array binding signal (z-score),[3],2.07
same,glycan array binding signal (z-score),[4],1.82
same,glycan array binding signal (z-score),[5],0.18
same,glycan array binding signal (z-score),[6],-0.319
same,glycan array binding signal (z-score),[7],1.02
same,glycan array binding signal (z-score),[8],0.068
same,glycan array binding signal (z-score),[9],0.31
same,glycan array binding signal (z-score),[10],-0.798
same,glycan array binding signal (z-score),[11],-0.752
same,glycan array binding signal (z-score),[12],-0.65
same,glycan array binding signal (z-score),[13],0.849
same,glycan array binding signal (z-score),[14],0.273
same,glycan array binding signal (z-score),[15],1.8
same,glycan array binding signal (z-score),[16],0.446
same,glycan array binding signal (z-score),[17],-0.376
same,glycan array binding signal (z-score),[18],2.31
same,glycan array binding signal (z-score),[19],0.4
same,glycan array binding signal (z-score),[20],-0.33
same,glycan array binding signal (z-score),[21],2.47
same,glycan array binding signal (z-score),[22],0.214
same,glycan array binding signal (z-score),[23],0.568
same,glycan array binding signal (z-score),[24],1.98
same,glycan array binding signal (z-score),[25],0.321
same,glycan array binding signal (z-score),[26],0.62
same,glycan array binding signal (z-score),[27],-0.005
same,glycan array binding signal (z-score),[28],-0.504
